In all, about 5,500 compounds went through this assay and about 2,000 (36%) were called active. Another 18% or so got no clear call; they are omitted. Cut-off read from the data, not from the text of the source: active = normalized growth mostly below about 0.91 (no sharp cut-off); inconclusive = no clear call, values can overlap the other calls; inactive = mostly above about 0.92. Some of the results follow.
Test: chemical genetic growth profiling, strain panel (AID 1159580);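 note: tested at 20 µM; growth read once vehicle control cultures reached saturation at 30 °C; 1 = growth at the plate median or of vehicle wells; lower values mean less growth of the strain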
Conditions: S. cerevisiae deletion strains, growth OD
[1] = locus YAR019C, strain CDC15, hits give low values
[2] = locus YBL105C, strain PKC1, hits give low values
[3] = locus YBR135W, strain CKS1, hits give low values
[4] = locus YBR136W, strain MEC1, hits give low values
[5] = locus YBR160W, strain CDC28, hits give low values
[6] = locus YDL017W, strain CDC7, hits give low values
[7] = locus YDL028C, strain MPS1, hits give low values
[8] = locus YDL101C, strain DUN1, hits give low values
[9] = locus YDL108W, strain KIN28, hits give low values
[10] = locus YDL132W, strain cdc53, hits give low values
[11] = locus YDL214C, strain PRR2, hits give low values
[12] = locus YDR052C, strain DBF4, hits give low values
[13] = locus YDR054C, strain cdc34, hits give low values
[14] = locus YDR226W, strain ADK1, hits give low values
[15] = locus YDR477W, strain SNF1, hits give low values
[16] = locus YER123W, strain YCK3, hits give low values
[17] = locus YER133W, strain GLC7, hits give low values
[18] = locus YFL009W, strain cdc4, hits give low values
[19] = locus YFL029C, strain CAK1, hits give low values
[20] = locus YFR003C, strain YPI1, hits give low values
[21] = locus YFR019W, strain FAB1, hits give low values
[22] = locus YFR028C, strain CDC14, hits give low values
[23] = locus YGR040W, strain KSS1, hits give low values
[24] = locus YGR052W, strain FMP48, hits give low values
[25] = locus YGR092W, strain DBF2, hits give low values
[26] = locus YHR030C, strain SLT2, hits give low values
[27] = locus YHR079C, strain IRE1, hits give low values
[28] = locus YHR082C, strain KSP1, hits give low values
[29] = locus YHR205W, strain SCH9, hits give low values
[30] = locus YIL147C, strain SLN1, hits give low values
[31] = locus YJL095W, strain BCK1, hits give low values
[32] = locus YJL128C, strain PBS2, hits give low values
[33] = locus YJL157C, strain FAR1, hits give low values
[34] = locus YJR016C, strain ILV3, hits give low values
[35] = locus YJR066W, strain TOR1 (second series), hits give low values
[36] = locus YJR066W, strain TOR1, hits give low values
[37] = locus YKL048C, strain ELM1, hits give low values
[38] = locus YKL067W, strain YNK1, hits give low values
[39] = locus YKL101W, strain HSL1, hits give low values
[40] = locus YKL193C, strain SDS22, hits give low values
[41] = locus YKL203C, strain TOR2, hits give low values
[42] = locus YLR113W, strain HOG1, hits give low values
[43] = locus YLR133W, strain CKI1, hits give low values
[44] = locus YLR403W, strain SFP1, hits give low values
[45] = locus YML070W, strain DAK1, hits give low values
[46] = locus YMR001C, strain CDC5, hits give low values
[47] = locus YMR205C, strain PFK2 (second series), hits give low values
[48] = locus YMR277W, strain FCP1, hits give low values
[49] = locus YNL006W, strain LST8, hits give low values
[50] = locus YNL020C, strain ARK1, hits give low values
[51] = locus YNL161W, strain CBK1, hits give low values
[52] = locus YNL183C, strain NPR1, hits give low values
[53] = locus YNL207W, strain RIO2, hits give low values
[54] = locus YNL222W, strain SSU72, hits give low values
[55] = locus YNL307C, strain MCK1 (second series), hits give low values
[56] = locus YOL078W, strain AVO1, hits give low values
[57] = locus YOL136C, strain PFK27, hits give low values
[58] = locus YOR061W, strain CKA2, hits give low values
[59] = locus YOR119C, strain RIO1, hits give low values
[60] = locus YOR231W, strain MKK1, hits give low values
[61] = locus YOR329C, strain SCD5, hits give low values
[62] = locus YPL031C, strain PHO85, hits give low values
[63] = locus YPL153C, strain RAD53, hits give low values
[64] = locus YPL204W, strain HRR25, hits give low values
[65] = locus YPL209C, strain IPL1, hits give low values
[66] = locus YPL256C, strain CLN2, hits give low values
[67] = locus YPR025C, strain CCL1, hits give low values
[68] = locus YPR106W, strain ISR1, hits give low values
[69] = locus YPR111W, strain DBF20, hits give low values
[70] = strain NNK1, hits give low values
[71] = strain TSCII, hits give low values
[72] = locus YAL013W, strain DEP1, hits give low values
[73] = locus YBR229C, strain ROT2, hits give low values
[74] = locus YDR150W, strain NUM1, hits give low values
[75] = locus YEL061C, strain CIN8, hits give low values
[76] = locus YGR078C, strain PAC10, hits give low values
[77] = locus YHR087W, strain rtc3, hits give low values
[78] = locus YJR043C, strain POL32, hits give low values
[79] = locus YJR075W, strain HOC1, hits give low values
[80] = locus YLR039C, strain RIC1, hits give low values
[81] = locus YLR058C, strain SHM2 (second series), hits give low values
[82] = locus YLR085C, strain ARP6, hits give low values
[83] = locus YLR262C, strain YPT6, hits give low values
[84] = locus YML094W, strain GIM5, hits give low values
[85] = locus YMR219W, strain ESC1, hits give low values
[86] = locus YMR307W, strain GAS1, hits give low values
[87] = locus YNL128W, strain TEP1, hits give low values
[88] = locus YNL153C, strain GIM3, hits give low values
[89] = locus YNL298W, strain CLA4 (second series), hits give low values
[90] = locus YNL322C, strain KRE1, hits give low values
[91] = locus YNR030W, strain Alg12, hits give low values
[92] = locus YPL055C, strain LGE1, hits give low values
[93] = locus YPL241C, strain CIN2, hits give low values
[94] = locus YPR135W, strain CTF4, hits give low values

Measured: normalized growth

Cc1oc(C(C)(C)C)cc1-c1cc(NC(=O)c2ccccc2)n[nH]1
active: [26] 0.611 | [42] 0.778 | [66] 0.844
inactive: [1] 0.965 | [2] 0.98 | [3] 0.974 | [4] 0.975 | [5] 0.97 | [6] 0.99 | [7] 0.948 | [8] 0.994 | [9] 0.972 | [10] 0.993 | [11] 0.913 | [12] 0.984 | [13] 0.966 | [14] 0.962 | [15] 0.924 | [16] 0.885 | [17] 0.957 | [18] 0.951 | [19] 0.962 | [20] 0.988 | [21] 0.921 | [22] 0.961 | [23] 0.94 | [24] 0.93 | [25] 0.743 | [27] 0.695 | [28] 0.81 | [29] 0.849 | [30] 0.966 | [31] 0.822 | [32] 0.908 | [33] 0.909 | [34] 0.981 | [35] 0.883 | [36] 0.798 | [37] 0.943 | [38] 0.899 | [39] 0.878 | [40] 0.98 | [41] 1.01 | [43] 0.911 | [44] 0.925 | [45] 0.872 | [46] 0.95 | [47] 0.922 | [48] 0.95 | [49] 0.962 | [50] 0.903 | [51] 0.976 | [52] 0.963 | [53] 0.969 | [54] 0.969 | [55] 0.876 | [56] 0.981 | [57] 0.866 | [58] 0.91 | [59] 0.928 | [60] 0.791 | [61] 0.981 | [62] 0.908 | [63] 0.877 | [64] 0.883 | [65] 0.972 | [67] 0.979 | [68] 0.969 | [69] 0.935 | [70] 0.951 | [71] 0.958

O=C(Nc1cc(-c2ccccc2)[nH]n1)c1ccccc1
active: [75] 0.867 | [26] 0.619 | [78] 0.919 | locus YKL190W, strain CNB1, hits give low values 0.89 | [80] 0.719 | [82] 0.634 | [83] 0.79 | [86] 0.492 | [91] 0.867 | locus YOL006C, strain TOP1, hits give low values 0.63 | [94] 0.488
inactive: [72] 0.938 | [73] 0.947 | [8] 0.935 | locus YDL134C, strain PPH21, hits give low values 0.923 | [74] 1.03 | [76] 0.936 | [77] 0.913 | [79] 0.902 | [81] 0.982 | [84] 0.888 | [85] 0.968 | [87] 0.973 | [88] 0.946 | [89] 0.844 | [90] 0.988 | [92] 0.907 | [93] 0.865

CC(C)(C)c1ccc(-c2cc(NC(=O)c3ccc(Cl)cc3)n[nH]2)cc1
active: [66] 1.21 [resistant]
inactive: [1] 0.986 | [2] 1.02 | [3] 1.02 | [4] 1.01 | [5] 0.99 | [6] 1 | [7] 1.03 | [8] 1.01 | [9] 1.01 | [10] 1.03 | [11] 1.04 | [12] 0.995 | [13] 1.01 | [14] 1.01 | [15] 1.02 | [16] 1.01 | [17] 1.02 | [18] 1.02 | [19] 1.01 | [20] 1.01 | [21] 1.01 | [22] 1.01 | [23] 1.03 | [24] 0.995 | [25] 0.933 | [26] 1.08 | [27] 1.1 | [28] 1.1 | [29] 0.96 | [30] 1.04 | [31] 0.999 | [32] 0.978 | [33] 1.01 | [34] 1.03 | [35] 0.983 | [36] 1.05 | [37] 1.03 | [38] 1.02 | [39] 1.05 | [40] 1.03 | [41] 1.09 | [42] 1.03 | [43] 1.02 | [44] 0.971 | [45] 1.04 | [46] 1 | [47] 0.99 | [48] 1.02 | [49] 0.999 | [50] 1.03 | [51] 1.02 | [52] 1.04 | [53] 1.01 | [54] 0.992 | [55] 1 | [56] 1.01 | [57] 1.03 | [58] 0.993 | [59] 1.1 | [60] 1.02 | [61] 1.04 | [62] 1.02 | [63] 1.01 | [64] 1.01 | [65] 1.01 | [67] 1 | [68] 1.01 | [69] 1 | [70] 1.01 | [71] 1.03

Cc1cc(NS(=O)(=O)c2ccc(NC(=O)c3ccccc3)cc2)no1
inactive: [72] 0.988 | [73] 0.995 | [8] 0.979 | [74] 1.03 | [75] 1.03 | [76] 0.984 | [26] 1.03 | [77] 1.01 | [78] 0.983 | [79] 0.992 | [80] 1.02 | [81] 1.02 | [82] 1.05 | [83] 0.986 | [84] 1.02 | [85] 1.01 | locus YMR263W, strain SAP30, hits give low values 0.916 | [86] 1.03 | [87] 1 | [88] 1 | [89] 1 | [90] 1.01 | [91] 1 | [92] 1.03 | [93] 1.02 | [94] 0.991

— PubChem BioAssay AID1159580 (chemical genetic matrix, 2015)
